Laboratory results published in PubChem BioAssay (EPA / NIEHS).
“And” between values parts separate entries of the source, which are not always exact repeats. Equal entries are not always repeated. The source made the active and inactive calls. How the source made its calls: active means hit-call score of the fitted dose curve at least 0.9, where 1 is the maximum; inactive means score below 0.9.

Read-out: Macrophage colony-stimulating factor (MCSF), CSF1 (gene 1435)
Experiment: BSK_LPS_MCSF: BioMAP Diversity Plus: LPS Assay for Macrophage colony-stimulating factor (MCSF) Biomarker Activity (AID 2283083)
Conditions: primary human HUVEC with PBMC; actives raise or lower the signal
Description: BSK_LPS is a cell-based, multiplexed-readout assay that uses umbilical vein endothelium and peripheral blood mononuclear cells, a human vascular primary cell co-culture, with measurements taken at 24 hours after chemical dosing in a 96-well plate.BSK_LPS_MCSF is an assay component measured in the BSK_LPS assay. It measures M-CSF antibody related to regulation of gene expression using ELISA technology.Data from the assay component BSK_LPS_MCSF was analyzed into 1 assay endpoint. This assay endpoint, BSK_LPS_MCSF, was analyzed with bidirectional fitting relative to DMSO as the negative control and baseline of activity. Using a type of binding reporter, gain or loss-of-signal activity can be used to understand changes in the signaling as they relate to the gene CSF1. Furthermore, this assay endpoint can be referred to as a primary readout, because this assay has produced multiple assay endpoints where this one serves a signaling function. To generalize the intended target to other relatable targets, this assay endpoint is annotated to the cytokine intended target family, where the subfamily is colony stimulating factor.
The levels of cell surface (or secreted, indicated by the prefix "s") biomarker endpoints were measured by ELISA. Overt cytotoxicity to cells in confluent adherent cultures (all systems other than the BT system) was assessed by measuring total protein levels using sulforhodamine B (SRB) staining in parallel cultures at the time of biomarker measurements, indicated as SRB endpoints. For proliferation assays for adherent cell types, individual cell types are cultured at sub-confluence and relative cell numbers quantified by SRB staining at time points optimized for each system (48 h: 3C and CASM3C systems; 72 h: BT and HDF3CGF systems; 96 h: SAg system). SRB was performed by staining cells with 0.1% SRB after fixation with 10% TCA and reading wells at 560 nm.Viability and proliferation of PBMC (T cells) was quantified by Alamar Blue reduction for the SAg and BT systems. For PBMC viability (referred to as PBMC Cytotoxicity within the assay endpoint names), cells were plated (75,000/well in a 96-well plate) and then chemical samples added for 1 h before addition of activators, SEB and TSST-1 (20 ng/mL final concentration each). Cells were incubated for 90 h. Then, Alamar Blue (20 uL/well) (Invitrogen, Cat DAL1100) was added for 6 h, and the plates were read with a fluorescence microplate reader at 546/580 nm (excitation/emission). For PBMC proliferation, cells were plated and activated as above but incubated for only 16 h prior to addition of Alamar Blue. Plates were read after 6 h.

Q: How did the outcome turn out when CCn1cc(C(=O)O)c(=O)c2ccc(C)nc21 was run?
A: inactive

Q: How did the outcome turn out when NC(=O)c1c(Cl)cccc1Cl was run?
A: inactive

Q: For CCCCCCCCCCCCS, which AC50 is on record?
A: 31.4 µM (active)

Q: COC(=O)c1ccc(C(=O)OC)cc1 was tested. Which outcome did it give?
A: inactive

Q: For CCOC(=O)C=Cc1ccccc1, which outcome is on record?
A: inactive

Q: For CCOC(=O)CCCCCCCCC(=O)OCC, which outcome is on record?
A: inactive

Q: For CC(=O)OCC=C(C)CCC=C(C)CCC=C(C)C, which outcome is on record?
A: inactive

Q: For O=S1(=O)CC(Cl)(Cl)C(Cl)(Cl)C1, which AC50 is on record?
A: 0.71 µM (active)

Q: For CC(C)(CO)CO, which outcome is on record?
A: inactive

Q: Which outcome does the source give for CC1=CC(C)C(C=O)C(C)C1 (stereo not given) (tested in a mixture with another compound) here?
A: inactive

Q: C=C(C)C(=O)OCCC(F)(F)C(F)(F)C(F)(F)C(F)(F)C(F)(F)C(F)(F)C(F)(F)C(F)(F)F was tested. Which outcome did it give?
A: inactive

Q: C[C@]12CC[C@@H]3c4ccc(O)cc4CC[C@H]3[C@@H]1CC[C@@H]2O was tested. Which outcome did it give?
A: inactive

Q: For CC(C)Cc1ccc(C(C)C(=O)O)cc1 (stereo not given), which outcome is on record?
A: inactive

Q: How did the AC50 turn out when C=C1CC/C=C(\C)CC[C@@H]2[C@@H]1CC2(C)C was run?
A: 31.6 µM (active)

Q: For CCCO[Si](OCCC)(OCCC)OCCC, which outcome is on record?
A: inactive

Q: How did the outcome turn out when COc1ccccc1NC(=O)CC(C)=O was run?
A: inactive

Q: Which outcome does the source give for Nc1ccc(N)c([N+](=O)[O-])c1 here?
A: inactive

Q: With CC1(C)[C@H](C=C(Cl)Cl)[C@H]1C(=O)OCc1cccc(Oc2ccccc2)c1 as the compound, how does the outcome read?
A: inactive

Q: For O=C(O)C(F)(F)OC(F)(F)C(F)(F)OC(F)(F)C(F)(F)C(F)(F)C(F)(F)F, which outcome is on record?
A: inactive

Q: Which AC50 does the source give for C=CC(=O)OCC(CO)(COC(=O)C=C)COC(=O)C=C here?
A: 0.379 µM (active)

Q: CC/C(=C(\c1ccccc1)c1ccc(OCCN(C)C)cc1)c1ccccc1 was tested. Which AC50 did it give?
A: 15.3 µM (active) and 8.1 µM (active)

Q: How did the outcome turn out when c1ccc(OCCOc2ccccc2)cc1 was run?
A: inactive

Q: For c1ccc2c(c1)-c1ccc3ccc4cccc5cc-2c1c3c45, which AC50 is on record?
A: 1.38 µM (active)

Q: Which outcome does the source give for C=C(F)C(=O)OC(C(F)(F)F)C(F)(F)F here?
A: inactive

Q: CC(=O)OC(C)(C)C1CC=C(C)CC1 (stereo not given) was tested. Which outcome did it give?
A: inactive

Q: How did the outcome turn out when CCCCCCCC1CCCC1=O (stereo not given) was run?
A: inactive

Q: With O=C1OC2(c3ccc(O)cc3Oc3cc(O)ccc32)c2ccccc21 as the compound, how does the outcome read?
A: inactive

Q: With O=S(=O)(O)C(F)(F)C(F)(F)OC(F)(F)C(F)(F)F as the compound, how does the outcome read?
A: inactive

Q: Which outcome does the source give for CCCCOCCOCCO here?
A: inactive

Q: How did the outcome turn out when C=C(C)C(N)=O was run?
A: inactive

Q: With CC(C)CCCC(C)(C)O as the compound, how does the outcome read?
A: inactive

Q: How did the outcome turn out when O=C(O)C(F)(F)C(F)(F)C(F)(F)C(F)(F)C(F)(F)C(F)(F)C(F)(F)C(F)F was run?
A: inactive

Q: Which outcome does the source give for CCCCCCCCCC(=O)OCC here?
A: inactive

Q: For CC(C)(C)c1cccc(O)c1, which outcome is on record?
A: inactive

Q: Which outcome does the source give for OCCN1CCOCC1 here?
A: inactive

Q: For c1ccc(Sc2ccccc2)cc1, which AC50 is on record?
A: 35.6 µM (active)

Q: OCC(F)(OC(F)(F)C(F)(OC(F)(F)C(F)(F)C(F)(F)F)C(F)(F)F)C(F)(F)F (stereo not given) was tested. Which outcome did it give?
A: inactive

Q: How did the outcome turn out when CC=CC(=O)C1=C(C)C=CCC1(C)C was run?
A: inactive

Q: C#C[C@]1(O)CC[C@H]2[C@@H]3CCc4cc(O)ccc4[C@H]3CC[C@@]21C was tested. Which outcome did it give?
A: inactive

Q: For CCCCN(CCO)CCO, which outcome is on record?
A: inactive
